Pf Dd2 inh: qHTS Primary assay for Inhibitors of Plasmodium falciparum Dd2 growth in vitro. AID 1347417, 2020. P. falciparum Dd2 growth, SYBR Green, 72 h. actives 4.3% (n = 120,000). Potency, µM (highest dose often 28.9 µM), usual class: inhibitors; active = well fitted inhibition curve with a large enough effect; also: nearly all actives have a fitted effect of over 65% in size
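Readout: SYBR Green fluorescence, 485 nm excitation, 535 nm emission, after ~16 h lysis at 37C. Before that, Dd2-infected red cells (2.5% hematocrit) grew 72 h with compound, 29 uM top final concentration.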
A number is an active result; - = inactive. Shown is part of a subset that was picked to be rich in hits.

SMILES | Pf Dd2 inh
CSc1cccc(NC(=O)CN2C(=O)NC3(CCC(C)CC3)C2=O)c1 (stereo not drawn) | -
O=C(c1ccc(Cl)nc1)N1CCc2nc(-c3ccc(Cl)cc3)nc(-c3ccccc3)c2C1 | -
CNC(=O)CCn1ncc2cc(OC3CCc4cccc(-c5cccc(F)c5)c43)ccc21 (stereo not drawn) | -
CCOC(=O)c1cc(-c2ccc(C)cc2)n(CC(=O)Nc2cccc(C(C)=O)c2)c1C | -
Cc1ccc(Cn2c(CO)cnc2SCc2ccc(F)cc2)cc1 | -
COCC(=O)NC[C@@H]1C=C(C)[C@H](Cc2nc3ccc(C(=O)OC)cc3[nH]2)C[C@H]1C(C)C | 11.2µM
Cc1nnc(N2CCC(C(=O)NC3CCC(C)CC3)CC2)c2nn(-c3ccc(Cl)cc3)c(C)c12 (stereo not drawn) | -
Cc1ccc(NC(=O)Cn2nc3n(c2=O)CCCC3)cc1F | -
CC(=O)N1CCc2c(sc3c2c(=O)n(-c2cccc(Cl)c2C)c(=O)n3Cc2ccccc2C)C1 | 8.91µM
